Experimental data published in PubChem BioAssay (NCI).
This is part of a sample that, as a whole, favours compounds with a hit. Of some 79,000 tested, about 15% had one in any assay. The source made the active and inactive calls. No stated cut-off is given here; in the data, active means growth inhibition above about 70%; inactive means the rest.

Tests used:
[1] = NCI Yeast Anticancer Drug Screen. Data for the rad50 strain (AID 155);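 further: 0% = growth of vehicle-only cultures of the same strain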; details: S. cerevisiae rad50 strain growth inhibition; at 50.0 µM; stronger effect = higher value
Procedure, shortened: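 Vehicle-treated cultures provide the reference for the growth inhibition reported for compound-exposed, repair-deficient yeast.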

[2] = NCI Yeast Anticancer Drug Screen. Data for the mec2-1 strain (AID 157); details: S. cerevisiae mec2-1 strain, at 50.0 µM, stronger effect = higher value
Procedure, shortened: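 Cells of the genetically defined mec2-1 yeast strain are incubated with test compound. Inhibition of growth is calculated against vehicle-treated controls.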

[3] = NCI Yeast Anticancer Drug Screen. Data for the sgs1 mgt1 strain (AID 161);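 further: 0% = growth of cultures given vehicle only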; details: S. cerevisiae sgs1 mgt1 strain, at 50.0 µM, stronger effect = higher value
Procedure, shortened: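 Genetically altered yeast, compound exposure, growth inhibition relative to vehicle.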

[4] = NCI Yeast Anticancer Drug Screen. Data for the cln2 rad14 strain (AID 165);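 further: 0% = growth equal to vehicle treated cultures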; details: S. cerevisiae cln2 rad14 strain, at 50.0 µM, stronger effect = higher value
Procedure, shortened: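 The screen exposed genetically defined yeast (cln2 rad14) to test compounds and scored growth inhibition relative to vehicle-treated controls.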

[5] = NCI Yeast Anticancer Drug Screen. Data for the bub3 strain (AID 167); details: S. cerevisiae bub3 mutant strain, at 50.0 µM, stronger effect = higher value
Procedure, shortened: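 Mutant yeast screening strain plus compound; vehicle-treated cultures serve as the 0% inhibition reference.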

[6] = NCI Yeast Anticancer Drug Screen. Data for the mlh1 rad18 strain (AID 175); details: S. cerevisiae mlh1 rad18 strain growth inhibition; at 50.0 µM; stronger effect = higher value
Procedure, shortened: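 Compound-treated yeast growth, normalised to vehicle controls. Strain bears defined DNA repair mutations.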

Measured: growth inhibition

O=C(Nc1ccccc1C(=O)N/N=C/c1ccc(Cl)cc1)c1ccccc1Cl
inactive: [1] 49.2% | [2] 27.9% | [3] 22.6% | [4] 29.6% | [5] 42.1% | [6] 25.8%

Cc1ccc(N2CCN(C(=O)c3ccccc3)CC2)cc1
inactive: [1] -16.9% | [2] 1.55% | [3] -2.45% | [4] -13.6% | [5] 16.5% | [6] -9.35%

O=C1CCCc2ccc([N+](=O)[O-])c(O)c21
inactive: [1] 11% | [2] 10.1% | [3] -2.55% | [4] 4.4% | [5] 9.8% | [6] 8.65%

C[Si](C)(C)c1ccc2c(c1O)C(=O)c1ccccc1C2=O
inactive: [1] 10.6% | [2] 16.9% | [3] 31.9% | [4] 53.6% | [5] -1.15% | [6] 3.3%

CC1(C)CNC[C@@](C)(O)C(=O)NC(C)(C)CNC[C@@](C)(O)C(=O)N1
inactive: [1] 9.75% | [2] 5.75% | [3] -32.6% | [4] 4.7% | [5] -46.3% | [6] -9.2%

CSC1=NNC(c2ccccc2)=C(c2ccccc2)S1
inactive: [1] -1.55% | [2] 4.2% | [3] 52% | [4] -31.8% | [5] 59.7% | [6] 0.45%

CN(C)C(=S)/N=c1\ssc(=S)n1Cc1cccs1
inactive: [1] -11.1% | [2] -19.5% | [3] -19.6% | [4] 6.75% | [5] -9.4% | [6] 12%

NS(=O)(=O)c1ccc(C(=O)O)s1
inactive: [1] -12.1% | [2] -11.2% | [3] -10.3% | [4] -11% | [5] 11.6% | [6] -18.1%

CCC[C@H](C)[C@H]1NC(=O)[C@@H](NC(=O)[C@@H](CC(C)C)N(C)C(=O)C2CCCN2C(=O)[C@H](C)O)[C@@H](C)OC(=O)[C@H](CC(C)C)N(C)C(=O)[C@@H]2CCCN2C(=O)[C@H](CC(C)C)NC(=O)[C@@H](C)C(=O)[C@H](C(C)C)OC(=O)C[C@@H]1O (stereo partly specified)
inactive: [1] 21.2% | [2] 9.35% | [3] -5.9% | [4] 26.3% | [5] -20.9% | [6] -54%

CCCCC(CCCC)c1ccccn1
inactive: [1] -15.1% | [2] -10.9% | [3] 8.15% | [4] -18.2% | [5] 8.85% | [6] -14.4%

CCCCSCC(O)c1ccccc1 (stereo unspecified)
inactive: [1] -8.85% | [2] -19.1% | [3] -24.5% | [4] -44.1% | [5] 9% | [6] -2.2%

CCc1ccccc1NC(=O)CCc1nc(=S)[nH][nH]1
inactive: [1] -24.8% | [2] 9.6% | [3] 2.9% | [4] 32.4% | [5] 20.1% | [6] 6.15%

Cc1cc(C)c(NC(=O)Nc2cccc(F)c2)c(C)c1
inactive: [1] 20.8% | [2] 11% | [3] 13.2% | [4] 19.2% | [5] 23.4% | [6] 13.3%

COc1ccccc1NCC(=O)Nn1c(C)nc2ccc(S(=O)(=O)Nc3ccccc3OC)cc2c1=O
inactive: [1] 2.85% | [2] -18.9% | [3] 20.9% | [4] 16.2% | [5] 1.55% | [6] 0.1%

C1C[OH+]CC[OH+]CCNCC[OH+]CC[OH+]CCN1.Cl.[Cl-].[Pt+4]
inactive: [1] 8.7% | [2] -9.3% | [3] 6.25% | [4] 10.4% | [5] -3.65% | [6] 7%

CC(C)(C)C(=O)C(C#N)C(=O)C(C)(C)C
inactive: [1] 8.75% | [2] -19.9% | [3] -7.45% | [4] 16.1% | [5] -19.9% | [6] -14.2%

CCCc1c(-c2ccccc2)nc(N)nc1-c1nc(N)nc(-c2ccccc2)c1CCC
inactive: [1] -1.75% | [2] -10.7% | [3] -12.4% | [4] 9.4% | [5] -2.25% | [6] -1.4%

CC(O)c1cc2c(s1)C(=O)c1sccc1C2=O (stereo unspecified)
active: [1] 90.6% | [2] 93.5% | [3] 92% | [4] 91.2% | [5] 91.9% | [6] 91.2%

Clc1ccc(CSc2nnc(SCc3ccc(Cl)c(Cl)c3)c3[nH]cnc23)cc1Cl
inactive: [1] 36.5% | [2] 6.15% | [3] 47.4% | [4] 30.6% | [5] 22.9% | [6] 3.1%

Cc1cc(C(=O)O)c(C(=O)O)c(=O)[nH]1
inactive: [1] 0.6% | [2] 5.8% | [3] 0.3% | [4] 7.1% | [5] -1.05% | [6] -13.9%

N#CC(c1ccccc1)c1cccc(C(=O)O)c1 (stereo unspecified)
inactive: [1] -16.9% | [2] -13.5% | [3] 5.6% | [4] -20.4% | [5] -25.9% | [6] 5.45%

COc1ccc2c(c1)C[N+](C)(C)[B-]O2
inactive: [1] -1.6% | [2] -1.55% | [3] 5.45% | [4] -8.65% | [5] 2.1% | [6] 6.75%

CCOC(=O)/C(C#N)=C(\CC)c1ccccc1
inactive: [1] -8.5% | [2] -8.85% | [3] -3.85% | [4] -0.15% | [5] -8.85% | [6] -21.5%

CCCCn1c(N)n[nH]c1=S
inactive: [1] 20.5% | [2] 8.55% | [3] 1.55% | [4] -52.5% | [5] -7.25% | [6] -5.9%

CCCCC(N)=O
inactive: [1] -21.9% | [2] -9.05% | [3] 9.8% | [4] 5.7% | [5] -5.2% | [6] 4.3%

CC1CC12OC(=O)N(c1cc(Cl)cc(Cl)c1)C2=O (stereo unspecified)
inactive: [1] 1.7% | [2] 8.9% | [3] 14.3% | [4] 35.1% | [5] -2.05% | [6] 16.6%

CCC(=O)c1ccc([N+](=O)[O-])cc1
inactive: [1] -14.2% | [2] -18.2% | [3] -24.7% | [4] -59.4% | [5] 1.95% | [6] -10.2%

C=CCC(=O)OCc1cc2c(cc1Br)OCO2
inactive: [1] -26.8% | [2] -17.2% | [3] -8.35% | [4] -10.6% | [5] 54.5% | [6] 5.85%

c1ccc(C2=NN3CN(N2)c2ccccc2OCCCOc2ccccc23)cc1
inactive: [1] -25.2% | [2] 2.05% | [3] -5.55% | [4] 12.8% | [5] 18.3% | [6] 6.25%

COc1cccc(N2C(=O)CC(=P(c3ccccc3)(c3ccccc3)c3ccccc3)C2=O)c1
inactive: [1] 40% | [2] 20.6% | [3] 23.9% | [4] -21.7% | [5] -7.9% | [6] 13.4%

CO/N=C1\C(O)CC2C(C)(CCC3C2(C)CCC2(C)C4CC(C)(C)CCC4(C)CCC32C)C1C (stereo unspecified)
inactive: [1] 1.9% | [2] -3.8% | [3] -18.5% | [4] -14.1% | [5] -1.45% | [6] -5.85%

COc1ccc(C(=O)/C=C/c2ccc(OCCCOc3ccc(/C=C/C(=O)c4ccc(OC)cc4)cc3)cc2)cc1
inactive: [1] -7.3% | [2] -19.9% | [3] 3.6% | [4] -24.6% | [5] -19.9% | [6] -27.4%

O=S(=O)(Nc1ccccc1)c1cc(O)ccc1O
inactive: [1] -3.35% | [2] -11.2% | [3] -9.75% | [4] -12.1% | [5] -26.5% | [6] -9.85%

O=C(O)CC(O)(c1ccccc1C(=O)O)c1cccc2ccccc12 (stereo unspecified)
inactive: [1] -2.95% | [2] -4.05% | [3] 18.4% | [4] 25.2% | [5] -3.15% | [6] 22.3%

CSCCC(O)C(=O)O (stereo unspecified)
inactive: [1] 21.8% | [2] -7.4% | [3] 19.5% | [4] 28.2% | [5] -2.55% | [6] 17%

CC(C)NC(=O)c1ccccc1S(=O)c1ccccc1C(=O)NC(C)C
inactive: [1] -16.4% | [2] 3.45% | [3] 8.15% | [4] 11.3% | [5] 5.05% | [6] 7.25%

CC(CCl)NC(=O)Nc1cccc2c1CCCC2 (stereo unspecified)
inactive: [1] -12.5% | [2] 0.3% | [3] -3.9% | [4] -36% | [5] -2.6% | [6] 18.8%

C=CCN1COc2c(cc3c4c(cccc24)C(=O)O3)C1
inactive: [1] -0.25% | [2] -4.25% | [3] 10.1% | [4] 8.35% | [5] 6.35% | [6] 8.35%

CCCCNCCOC(=O)c1ccc(N)cc1
inactive: [1] 2.9% | [2] 2% | [3] 1.9% | [4] 16.4% | [5] 10.1% | [6] 12.1%

COP(=O)(OC)C(NC(=O)C(F)(F)F)(c1ccccc1)C(F)(F)F (stereo unspecified)
inactive: [1] -28.1% | [2] -7.25% | [3] -37.2% | [4] -8% | [5] -16.9% | [6] -28.7%

CNC(=O)n1cncn1
inactive: [1] -10.6% | [2] 3.35% | [3] -9.75% | [4] 0.1% | [5] -2.2% | [6] -12.7%
